# Sa ugtP lethal = kills S. aureus RN4220 lacking UgtP; S. aureus RN4220 ugtP deletion, OD600 growth, 16 h; growth inhibition, % (no concentration beside the values); hit rate 0.54% among 330,000; AID 1259309; in the data active = growth inhibition above about 68%
# Mtb hypoxia inh = Mtb hypoxia fluorescent reporter inhibition; M. tuberculosis hypoxia-regulated fluorescent reporter, fluorescence; fluorescence inhibition, % (test concentration not listed); hit rate 0.1% among 300,000; in the data active = fluorescence inhibition mostly above about 23%, no sharp cut-off; inactive = mostly below about 17%
# Sa RN4220 lethal = S. aureus RN4220 growth inhibition; OD600, 16 h; inhibition, % (concentration not given with the values); hit rate 0.33% among 330,000; in the data active = inhibition above about 85%
# RecA intein inh = Mtb RecA intein splicing inhibition; cell-free RecA intein splicing, fluorescence; inhibition, % (no concentration beside the values); hit rate 0.75% among 290,000; in the data active = inhibition above about 30%; inconclusive = no clear call, values can overlap the other calls
# Target sequence (P9WHJ3 whole entry, looked up): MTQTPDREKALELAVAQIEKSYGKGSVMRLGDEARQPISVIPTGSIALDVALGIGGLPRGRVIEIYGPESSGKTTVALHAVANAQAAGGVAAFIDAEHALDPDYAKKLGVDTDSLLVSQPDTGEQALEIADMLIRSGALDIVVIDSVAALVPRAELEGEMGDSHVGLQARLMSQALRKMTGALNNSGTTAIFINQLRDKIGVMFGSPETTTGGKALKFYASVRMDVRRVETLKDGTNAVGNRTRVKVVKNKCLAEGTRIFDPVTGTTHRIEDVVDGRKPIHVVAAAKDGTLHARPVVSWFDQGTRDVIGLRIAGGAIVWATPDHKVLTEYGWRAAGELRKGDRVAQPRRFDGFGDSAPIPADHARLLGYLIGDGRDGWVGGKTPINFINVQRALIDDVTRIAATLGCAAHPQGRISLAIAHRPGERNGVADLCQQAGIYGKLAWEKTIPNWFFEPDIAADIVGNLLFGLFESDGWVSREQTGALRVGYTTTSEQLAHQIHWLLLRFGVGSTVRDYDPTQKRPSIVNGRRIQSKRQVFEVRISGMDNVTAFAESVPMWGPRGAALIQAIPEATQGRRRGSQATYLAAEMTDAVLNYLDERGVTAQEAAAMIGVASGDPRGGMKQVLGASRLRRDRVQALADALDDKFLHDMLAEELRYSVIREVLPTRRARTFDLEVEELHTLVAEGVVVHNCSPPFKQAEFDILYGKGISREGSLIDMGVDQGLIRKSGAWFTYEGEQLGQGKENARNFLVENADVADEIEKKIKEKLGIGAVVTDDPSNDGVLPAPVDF
# CCHF vOTU inh-1 = blocks the CCHF virus ovarian tumor domain protease; CCHFV vOTU protease, Pep-AMC fluorescence; inhibition, % at 11.5 µM; hit rate 0.55% among 370,000
# BJeLR lethal = kills HRASV12-expressing BJeLR cells. BJeLR (HRASV12) viability, CellTiter-Glo ATP luminescence, 48 h. inhibition, % (test concentration not listed). hit rate 0.17% among 300,000. AID 1554; in the data active = inhibition above about 50%; inconclusive = no clear call, values can overlap the other calls
# GFP chromo cs = counter-screen GFP chromophore formation inhibition | shares compounds with RecA intein inh | cell-free GFP chromophore formation, fluorescence | EC50, µM | hit rate 83% among 2,100; call rule not given here
# CCHF vOTU inh-2 = CCHFV vOTU protease inhibition, confirmation; shares compounds with CCHF vOTU inh-1; Recombinant CCHFV vOTU, Pep-AMC fluorescence; inhibition, % at 11.5 µM; hit rate 17% among 1,900
# Numbers stand for hits; . = inactive; ? = inconclusive; / = no result shown. Sampled rows, rich in hits. Any-hit rate of the full collection: about 1.6%. Cut-off read from the data, not from the text of the source, unless noted: active = inhibition above about 30%; inactive = the rest.
SMILES,Sa ugtP lethal,Mtb hypoxia inh,Sa RN4220 lethal,RecA intein inh,CCHF vOTU inh-1,BJeLR lethal,GFP chromo cs,CCHF vOTU inh-2
C#Cc1ccc(C2C=C(C(=O)NCc3ccccc3)OC(OCc3ccc(CO)cc3)C2)cc1 (configuration not stated),.,.,.,/,/,/,/,/
CC1=NN(c2ccc(C)c(C)c2)C(=O)C1C(c1cccc(O)c1)C1C(=O)N(c2ccc(C)c(C)c2)N=C1C (configuration not stated),.,.,.,95,42,.,0.91,.
Cc1cc(=O)n(-c2ccc(C(=O)O)cc2)[nH]1,.,.,.,94,54,.,2.8,.
CCNC1=C(Cl)C(=O)c2ccccc2C1=O,.,.,.,76,53,.,33,48
CCOC(=O)C1C2COc3ccc(OC)cc3C2N2C(=O)CN(Cc3ccc(F)cc3)C(=O)[C@@]12C (some centres not stated),.,.,.,/,/,/,/,/
Cc1nn(-c2cccc(Cl)c2)c2c1C(c1cccnc1)C(C#N)=C(N)O2 (configuration not stated),.,.,.,35,35,.,21,.
CC(C)(C)C(=O)NC(=S)NNC(=O)c1ccncc1,.,.,.,.,.,.,/,/
COc1ccccc1Nc1cc2cc(Br)ccc2c(=O)[nH]1,.,.,.,47,109,.,7.8,93
Cc1ccc(C2C3C(=O)N(c4ccccc4)C(=O)C3[C@]3(C)C(=O)N(CC4CC4)CC(=O)N23)o1 (some centres not stated),.,.,.,/,/,/,/,/
C#CCOCCOCCOCCNc1nc(N2CCN(C(=O)C(CCC(=O)O)n3cc(C(N)Cc4ccc(O)cc4)nn3)CC2)nc(N2CCN(C(=O)C(CCC(=O)O)n3cc(C(N)Cc4ccc(O)cc4)nn3)CC2)n1 (configuration not stated),.,.,.,/,/,/,/,/
O=c1[nH]c(Nc2ccccc2)cc2cc(Br)ccc12,.,.,.,90,101,.,6,98
Cc1[nH]n(-c2ccccc2)c(=O)c1C(=O)Nc1ccccc1,.,.,.,.,.,.,/,/
O=C(Cc1ccccc1)NC(c1ccccc1)P(=O)(O)CO (configuration not stated),.,.,.,/,/,/,/,/
CCCn1c(=O)c(C(=O)NCc2ccccc2)c(O)c2ccccc21,/,/,/,/,.,.,/,/
COC(=O)c1cc(C)nc2c1C(=O)C(=O)C=C2N1CCOCC1,.,.,.,96,107,.,0.97,109
Nc1ccc2c(c1)C(=O)C(=O)c1ccccc1-2,98,/,98,97,101,114,5.1,97
CC(CC(=O)Nc1ccccn1)=NNC(=O)C(=O)Nc1ccccc1C,.,.,.,/,/,/,/,/
COc1ccc(-c2nc3c4c(ncn3n2)-c2ccccc2CC42CCCC2)cc1,/,/,/,.,.,.,/,/
CC(C)Cn1cnc2c(c(-c3ccccc3)c(-c3ccccc3)n2Cc2ccco2)c1=N,/,/,/,.,.,.,/,/
CCn1nc(/C=C/c2ccccc2)nc2c(=O)n(C)c(=O)nc1-2,99,.,98,79,124,.,0.31,107
CCC(=O)Nc1sc2c(c1C(N)=O)CCN(C(C)=O)C2,.,.,.,.,.,.,/,/
CC1=C(CC(=O)c2ccccc2)C(=O)c2ccccc2C1=O,.,.,.,43,40,.,26,34
O=C(NN=Cc1ccc([N+](=O)[O-])o1)c1ccccc1-n1cccc1,.,.,.,/,/,/,/,/
c1coc(-c2nnc(-c3ccco3)nn2)c1,.,.,.,58,45,.,9.1,53
O=C(C1COc2ccccc2O1)N1CCN(c2ccccc2O)CC1 (configuration not stated),.,.,.,/,.,/,/,/
SMILES,Sa ugtP lethal,Mtb hypoxia inh,Sa RN4220 lethal,RecA intein inh,CCHF vOTU inh-1,BJeLR lethal,GFP chromo cs,CCHF vOTU inh-2
COc1ccc(OC)c(Nc2cc3ccccc3c(=O)[nH]2)c1,.,.,.,83,99,.,1.9,90
CCN1C(=C2C(=O)c3ccccc3C2=O)C=Cc2ccccc21,.,.,.,.,.,.,/,/
O=C1Cc2ccccc2C(=O)N1CCc1ccccc1,.,/,.,92,100,.,5.5,102
COc1cc(-c2c(C(C)=O)c(C)nc3c2C(=O)c2ccccc2-3)cc(OC)c1OC,.,.,.,.,.,.,/,/
CCCS(=O)(=O)c1ncc(Cl)c(C(=O)Nc2ccc(S(=O)(=O)Nc3ncccn3)cc2)n1,.,.,.,.,.,.,/,/
O=c1[nH]c(Nc2ccccc2)cc2ccccc12,.,/,.,64,88,.,?,.
CC(=O)Nc1cccc(NC(=O)CSc2ncc(C(=O)Nc3ccc(F)cc3)c(=O)n2C)c1,.,.,.,.,.,.,/,/
CC(C)CC(NC(=O)C1CCCN1C(=O)C(N)Cc1ccc(O)cc1)C(=O)NCC(N)=O (configuration not stated),.,.,.,/,/,/,/,/
